Laboratory results published in PubChem BioAssay AID1159580 (chemical genetic matrix, 2015).
“And” between values parts separate entries of the source, which are not always exact repeats. Equal values may be shown once. The campaign covered roughly 5,500 compounds. About 2,000 (36%) were called active. About 18% were inconclusive and are not listed. Cut-off read from the data, not from the text of the source: active = normalized growth mostly below about 0.91 (no sharp cut-off); inconclusive = no clear call, values can overlap the other calls; inactive = mostly above about 0.92. The list shows a part of the results.

Test: chemical genetic growth profiling, strain panel (AID 1159580);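 note: tested at 20 µM; growth read once vehicle control cultures reached saturation at 30 °C; 1 = growth at the plate median or of vehicle wells; lower values mean less growth of the strain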
Conditions: S. cerevisiae deletion strains, growth OD

Measured: normalized growth

N#Cc1c(Cl)c(Cl)c(Cl)c(C#N)c1Cl
active: locus YAL021C, strain ccr4, stronger effect = lower value 0.0842 | locus YAL026C, strain drs2, stronger effect = lower value 0.0831 | locus YAL030W, strain snc1, stronger effect = lower value 0.0677 | locus YBL061C, strain skt5, stronger effect = lower value 0.0748 | locus YBR009C, strain hhf1, stronger effect = lower value 0.0742 | locus YBR023C, strain chs3, stronger effect = lower value 0.0756 | locus YBR171W, strain sec66, stronger effect = lower value 0.0931 | locus YBR231C, strain swc5, stronger effect = lower value 0.077 | locus YBR279W, strain paf1, stronger effect = lower value 0.0631 | locus YCL011C, strain gbp2, stronger effect = lower value 0.0716 | locus YCL016C, strain dcc1, stronger effect = lower value 0.0812 | locus YCL061C, strain MRC1, stronger effect = lower value 0.078 | locus YCL069W, strain vba3, stronger effect = lower value 0.0768 | locus YCR088W, strain abp1, stronger effect = lower value 0.0707 | locus YDL005C, strain med2, stronger effect = lower value 0.0898 | locus YDL040C, strain nat1, stronger effect = lower value 0.0666 | locus YDR001C, strain nth1, stronger effect = lower value 0.071 | locus YDR069C, strain doa4, stronger effect = lower value 0.0807 | locus YDR137W, strain rgp1, stronger effect = lower value 0.106 | locus YDR159W, strain sac3, stronger effect = lower value 0.113 | locus YDR195W, strain ref2 0.161 | locus YDR297W, strain sur2, stronger effect = lower value 0.0715 | locus YDR334W, strain swr1, stronger effect = lower value 0.0727 | locus YDR335W, strain msn5, stronger effect = lower value 0.0699 | locus YDR392W, strain spt3, stronger effect = lower value 0.0937 | locus YEL003W, strain gim4, stronger effect = lower value 0.0699 | locus YEL037C, strain rad23, stronger effect = lower value 0.0662 | locus YEL061C, strain CIN8 (second series), stronger effect = lower value 0.0687 | locus YER015W, strain faa2, stronger effect = lower value 0.078 | locus YER016W, strain bim1, stronger effect = lower value 0.0769 | locus YER111C, strain swi4, stronger effect = lower value 0.0874 | locus YER155C, strain BEM2 (second series), stronger effect = lower value 0.108 | locus YFR010W, strain ubp6, stronger effect = lower value 0.0828 | locus YGL167C, strain pmr1, stronger effect = lower value 0.0894 | locus YGL173C, strain kem1, stronger effect = lower value 0.084 | locus YGL227W, strain vid30, stronger effect = lower value 0.0779 | locus YGL240W, strain doc1, stronger effect = lower value 0.0947 | locus YGL253W, strain hxk2, stronger effect = lower value 0.0661 | locus YHR013C, strain ard1, stronger effect = lower value 0.114 | locus YHR027C, strain rpn1, stronger effect = lower value 0.0746 | locus YHR079C, strain IRE1, stronger effect = lower value 0.142 | locus YHR142W, strain chs7, stronger effect = lower value 0.0874 | locus YJL092W, strain hpr5, stronger effect = lower value 0.0707 | locus YJL095W, strain BCK1 (second series), stronger effect = lower value 0.0749 | locus YJL115W, strain asf1, stronger effect = lower value 0.0849 | locus YJL129C, strain trk1, stronger effect = lower value 0.106 | locus YJL154C, strain vps35, stronger effect = lower value 0.07 | locus YJL164C, strain tpk1, stronger effect = lower value 0.0766 | locus YJL166W, strain qcr8, stronger effect = lower value 0.0732 | locus YJR066W, strain TOR1, stronger effect = lower value -0.00264
0.992 (inactive) and 0.126 (active): locus YHR030C, strain SLT2, stronger effect = lower value
inactive: locus YAL013W, strain DEP1, stronger effect = lower value 1 | locus YBR021W, strain FUR4, stronger effect = lower value 0.953 | locus YBR229C, strain ROT2, stronger effect = lower value 0.991 | locus YCL029C, strain bik1, stronger effect = lower value 0.976 | locus YDL035C, strain GPR1, stronger effect = lower value 1 | locus YDL074C, strain BRE1, stronger effect = lower value 1.01 | locus YDL101C, strain DUN1, stronger effect = lower value 1 | locus YDL134C, strain PPH21, stronger effect = lower value 0.992 | locus YDL185W, strain tfp1, stronger effect = lower value 0.951 | locus YDL192W, strain arf1, stronger effect = lower value 0.984 | locus YDR101C, strain arx1, stronger effect = lower value 0.986 | locus YDR150W, strain NUM1, stronger effect = lower value 1.01 | locus YDR162C, strain NBP2, stronger effect = lower value 1.01 | locus YDR318W, strain mcm21, stronger effect = lower value 0.975 | locus YDR388W, stronger effect = lower value 0.97 | locus YDR502C, strain sam2, stronger effect = lower value 0.996 | locus YEL061C, strain CIN8, stronger effect = lower value 1 | locus YER110C, stronger effect = lower value 0.976 | locus YER155C, strain BEM2, stronger effect = lower value 0.993 | locus YER167W, strain BCK2, stronger effect = lower value 0.993 | locus YGL078C, strain dbp3, stronger effect = lower value 0.983 | locus YGL086W, strain mad1, stronger effect = lower value 0.976 | locus YGL248W, strain PDE1, stronger effect = lower value 0.994 | locus YGR078C, strain PAC10, stronger effect = lower value 1.01 | locus YGR135W, strain pre9, stronger effect = lower value 0.998 | locus YGR229C, strain SMI1, stronger effect = lower value 1 | locus YGR252W, strain gcn5, stronger effect = lower value 0.932 | locus YHR079C, strain IRE1 (second series), stronger effect = lower value 0.98 | locus YHR094C, strain hxt1, stronger effect = lower value 0.979 | locus YHR129C, strain ARP1, stronger effect = lower value 1 | locus YHR200W, strain rpn10, stronger effect = lower value 0.973 | locus YIL066C, strain RNR3, stronger effect = lower value 0.989 | locus YIL073C, strain SPO22, stronger effect = lower value 0.969 | locus YIL125W, strain kgd1, stronger effect = lower value 0.98 | locus YIR030C, strain dcg1, stronger effect = lower value 0.976 | locus YJL134W, strain LCB3, stronger effect = lower value 0.998 | locus YJL168C, strain set2, stronger effect = lower value 0.985 | locus YJL187C, strain SWE1 (second series), stronger effect = lower value 0.994 | locus YJR043C, strain POL32, stronger effect = lower value 0.994
1 (inactive) and 0.151 (active): locus YJL095W, strain BCK1, stronger effect = lower value
